PubChem BioAssay (NCI)
The panel holds about 79,000 compounds, 15% with a hit somewhere; the sample as a whole holds those more often. Values without a mark were called inactive. The source made the active and inactive calls. Cut-off read from the data, not from the text of the source: active = growth inhibition above about 70%; inactive = the rest.

Columns and labels:
[1] = NCI Yeast Anticancer Drug Screen. Data for the rad52 strain (AID 147);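 note: 0% = growth of vehicle-treated control cultures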; conditions: S. cerevisiae rad52 mutant growth inhibition, hits give high values
Method in brief: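 DNA repair-defective yeast; compound exposure; growth scored against vehicle controls.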

[2] = NCI Yeast Anticancer Drug Screen. Data for the wt1 strain (AID 149);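 note: 0% = growth of vehicle-treated wt1 cultures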; conditions: S. cerevisiae wt1 strain (SPY 50644) growth inhibition, hits give high values
Method in brief: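 Vehicle-normalised growth inhibition; strain wt1; compound exposure.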

[3] = NCI Yeast Anticancer Drug Screen. Data for the rad50EPP+ strain (AID 151);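 note: 0% = growth of vehicle-treated control cultures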; conditions: S. cerevisiae rad50 mutant strain, hits give high values
Method in brief: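 rad50EPP+ yeast treated with test compounds. Readout: growth vs vehicle control.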

[4] = NCI Yeast Anticancer Drug Screen. Data for the mgt1 strain (AID 153); conditions: S. cerevisiae mgt1 mutant growth inhibition, hits give high values
Method in brief: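 Growth inhibition relative to vehicle controls was scored for the mgt1 yeast strain after compound exposure.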

[5] = NCI Yeast Anticancer Drug Screen. Data for the rad50 strain (AID 155);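 note: 0% = growth of vehicle-only cultures of the same strain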; conditions: S. cerevisiae rad50 strain growth inhibition, hits give high values
Method in brief: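 A DNA repair-deficient yeast mutant serves as the test organism; compound-induced growth inhibition is calculated against vehicle-treated cells.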

[6] = NCI Yeast Anticancer Drug Screen. Data for the mec2-1 strain (AID 157); conditions: S. cerevisiae mec2-1 strain, hits give high values
Method in brief: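 Growth inhibition is read against vehicle-treated controls after compound exposure of the mec2-1 yeast strain, which is defective in DNA damage repair or cell cycle control.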

[7] = NCI Yeast Anticancer Drug Screen. Data for the rad14 strain (AID 159);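 note: 0% = growth of vehicle-treated control cultures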; conditions: S. cerevisiae rad14 strain growth inhibition, hits give high values
Method in brief: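 Vehicle-treated cultures served as the baseline for growth inhibition of a DNA repair-mutant yeast strain exposed to each compound.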

[8] = NCI Yeast Anticancer Drug Screen. Data for the sgs1 mgt1 strain (AID 161);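 note: 0% = growth of cultures given vehicle only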; conditions: S. cerevisiae sgs1 mgt1 strain, hits give high values
Method in brief: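 Yeast cells carrying a defined DNA-repair defect were exposed to test compounds. Growth inhibition was measured relative to vehicle-treated controls.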

[9] = NCI Yeast Anticancer Drug Screen. Data for the CLN2oe strain (AID 163);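 note: 0% = growth of vehicle-only control cultures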; conditions: S. cerevisiae CLN2oe strain, hits give high values
Method in brief: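 Compound-treated yeast; growth vs vehicle ctrl = % inhibition. Genetically altered strain (cell-cycle control).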

[10] = NCI Yeast Anticancer Drug Screen. Data for the cln2 rad14 strain (AID 165);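 note: 0% = growth equal to vehicle treated cultures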; conditions: S. cerevisiae cln2 rad14 strain, hits give high values
Method in brief: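 Growth inhibition, relative to vehicle-treated controls, is the read-out. The test organism is a yeast strain with defined genetic alterations, cln2 rad14.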

[11] = NCI Yeast Anticancer Drug Screen. Data for the bub3 strain (AID 167); conditions: S. cerevisiae bub3 mutant strain, hits give high values
Method in brief: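 Inhibition values come from growth of compound-treated mutant yeast normalised to vehicle-treated controls.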

[12] = NCI Yeast Anticancer Drug Screen. Data for the wt2 strain (AID 169);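 note: 0% = growth of vehicle-treated yeast cultures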; conditions: S. cerevisiae wt2 strain growth inhibition, hits give high values
Method in brief: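 Compound exposure of yeast; growth compared with vehicle controls; inhibition reported.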

[13] = NCI Yeast Anticancer Drug Screen. Data for the mlh1 strain (AID 171);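 note: 0% = growth of vehicle-treated control cultures of the same strain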; conditions: S. cerevisiae mlh1 strain growth inhibition, hits give high values
Method in brief: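 Compounds are applied to a genetically altered yeast strain, and its growth is compared with that of vehicle-treated cultures to give percent inhibition.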

[14] = NCI Yeast Anticancer Drug Screen. Data for the sgs1 strain (AID 173);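 note: 0% = growth of vehicle-only control cultures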; conditions: S. cerevisiae sgs1 mutant, hits give high values
Method in brief: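 Compounds applied to genetically altered yeast; growth compared with vehicle-treated cultures to give % inhibition.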

[15] = NCI Yeast Anticancer Drug Screen. Data for the mlh1 rad18 strain (AID 175); conditions: S. cerevisiae mlh1 rad18 strain growth inhibition, hits give high values
Method in brief: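 Cells of a genetically altered yeast strain, deficient in DNA damage repair, were treated with compound. Their growth was then compared with that of vehicle-treated cultures to give inhibition.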

[16] = NCI Yeast Anticancer Drug Screen. Data for the rad18 strain (AID 177); conditions: S. cerevisiae rad18 mutant growth inhibition, hits give high values
Method in brief: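 Compounds are applied to a repair-deficient yeast strain, and growth is compared with that of vehicle-treated cultures to give percent inhibition.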

[17] = at 5.0 µM (retest, dose inferred, filed as 0.5)
[18] = at 50.0 µM (retest, dose inferred, filed as 5.0)

SMILES: O=C(COC(=O)c1cc(O)c(O)c(O)c1)c1ccc(-c2ccccc2)cc1
- growth inhibition ([1]; at 1.2 µM): -2%
- growth inhibition ([1]; at 3.7 µM): 2%
- growth inhibition ([1]; at 11.0 µM): 8%
- growth inhibition ([1]; at 33.0 µM): 38%
- growth inhibition ([1]; at 100.0 µM): 96% (active)
- growth inhibition ([2]; at 1.2 µM): -3%
- growth inhibition ([2]; at 3.7 µM): -3%
- growth inhibition ([2]; at 11.0 µM): -2%
- growth inhibition ([2]; at 33.0 µM): 10%
- growth inhibition ([2]; at 100.0 µM): 97% (active)
- growth inhibition ([3]; at 1.2 µM): 6%
- growth inhibition ([3]; at 3.7 µM): 21%
- growth inhibition ([3]; at 11.0 µM): 47%
- growth inhibition ([3]; at 33.0 µM): 91% (active)
- growth inhibition ([3]; at 100.0 µM): 96% (active)
- growth inhibition ([4]; at 1.2 µM): -1%
- growth inhibition ([4]; at 3.7 µM): -1%
- growth inhibition ([4]; at 11.0 µM): 0%
- growth inhibition ([4]; at 33.0 µM): 46%
- growth inhibition ([4]; at 100.0 µM): 39%
- growth inhibition ([5]; at 1.2 µM): -1%
- growth inhibition ([5]; at 3.7 µM): 1%
- growth inhibition [5, 17]: -16%
- growth inhibition ([5]; at 11.0 µM): 11%
- growth inhibition ([5]; at 33.0 µM): 42%
- growth inhibition [5, 18]: 94% (active)
- growth inhibition ([5]; at 50.0 µM): 45.9%
- growth inhibition ([5]; at 100.0 µM): 95% (active)
- growth inhibition ([6]; at 1.2 µM): -3%
- growth inhibition ([6]; at 3.7 µM): -3%
- growth inhibition [6, 17]: 6%
- growth inhibition ([6]; at 11.0 µM): 3%
- growth inhibition ([6]; at 33.0 µM): 34%
- growth inhibition [6, 18]: 95% (active)
- growth inhibition ([6]; at 50.0 µM): 30.4%
- growth inhibition ([6]; at 100.0 µM): 97% (active)
- growth inhibition ([7]; at 1.2 µM): 1%
- growth inhibition ([7]; at 3.7 µM): 1%
- growth inhibition ([7]; at 11.0 µM): 9%
- growth inhibition ([7]; at 33.0 µM): 44%
- growth inhibition ([7]; at 100.0 µM): 95% (active)
- growth inhibition [8, 17]: 7%
- growth inhibition [8, 18]: 98% (active)
- growth inhibition ([8]; at 50.0 µM): 60.9%
- growth inhibition ([9]; at 1.2 µM): -6%
- growth inhibition ([9]; at 3.7 µM): -9%
- growth inhibition ([9]; at 11.0 µM): -11%
- growth inhibition ([9]; at 33.0 µM): -1%
- growth inhibition ([9]; at 100.0 µM): 83% (active)
- growth inhibition [10, 17]: -84%
- growth inhibition [10, 18]: -12%
- growth inhibition ([10]; at 50.0 µM): 0.6%
- growth inhibition ([11]; at 1.2 µM): -4%
- growth inhibition ([11]; at 3.7 µM): -3%
- growth inhibition [11, 17]: 3%
- growth inhibition ([11]; at 11.0 µM): -3%
- growth inhibition ([11]; at 33.0 µM): 21%
- growth inhibition [11, 18]: 97% (active)
- growth inhibition ([11]; at 50.0 µM): 59.2%
- growth inhibition ([11]; at 100.0 µM): 97% (active)
- growth inhibition ([12]; at 1.2 µM): -3%
- growth inhibition ([12]; at 3.7 µM): -5%
- growth inhibition ([12]; at 11.0 µM): -4%
- growth inhibition ([12]; at 33.0 µM): 66%
- growth inhibition ([12]; at 100.0 µM): 95% (active)
- growth inhibition ([13]; at 1.2 µM): -3%
- growth inhibition ([13]; at 3.7 µM): 0%
- growth inhibition ([13]; at 11.0 µM): 4%
- growth inhibition ([13]; at 33.0 µM): 57%
- growth inhibition ([13]; at 100.0 µM): 95% (active)
- growth inhibition ([14]; at 1.2 µM): -1%
- growth inhibition ([14]; at 3.7 µM): 1%
- growth inhibition ([14]; at 11.0 µM): 11%
- growth inhibition ([14]; at 33.0 µM): 63%
- growth inhibition ([14]; at 100.0 µM): 97% (active)
- growth inhibition [15, 17]: 19%
- growth inhibition [15, 18]: 97% (active)
- growth inhibition ([15]; at 50.0 µM): 40.2%
- growth inhibition ([16]; at 1.2 µM): -1%
- growth inhibition ([16]; at 3.7 µM): 2%
- growth inhibition ([16]; at 11.0 µM): 12%
- growth inhibition ([16]; at 33.0 µM): 58%
- growth inhibition ([16]; at 100.0 µM): 95% (active)
